Reference: PubChem BioAssay AID1159580 (chemical genetic matrix, 2015)
Hit rate of the full screen: of about 5,500 compounds, about 2,000 (36%) were called active. Not shown: some 18% with an inconclusive outcome. Rule as the data show it: active = normalized growth mostly below about 0.91 (no sharp cut-off); inconclusive = no clear call, values can overlap the other calls; inactive = mostly above about 0.92. Some of the results follow.

Assay: chemical genetic growth profiling, strain panel (AID 1159580);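 also: tested at 20 µM; growth read once vehicle control cultures reached saturation at 30 °C; 1 = growth at the plate median or of vehicle wells; lower values mean less growth of the strain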
Settings: growth OD

Measured: normalized growth

CC(C(=O)O)c1ccc(C(=O)c2cccs2)cc1 (stereo not drawn)
inactive: S. cerevisiae deletion strains, locus YKL009W, strain mrt4, hits give low values 1.02 | S. cerevisiae deletion strains, locus YKL068W, hits give low values 1.01 | S. cerevisiae deletion strains, locus YKL085W, strain MDH1 (second series), hits give low values 0.983 | S. cerevisiae deletion strains, locus YKL085W, strain MDH1, hits give low values 0.983 | S. cerevisiae deletion strains, locus YKL160W, strain elf1, hits give low values 0.992 | S. cerevisiae deletion strains, locus YKL190W, strain CNB1, hits give low values 1 | S. cerevisiae deletion strains, locus YKR001C, strain vps1, hits give low values 1.01 | S. cerevisiae deletion strains, locus YKR026C, strain gcn3, hits give low values 0.987 | S. cerevisiae deletion strains, locus YKR091W, strain srl3, hits give low values 1.01 | S. cerevisiae deletion strains, locus YLL001W, strain dnm1, hits give low values 0.995 | S. cerevisiae deletion strains, locus YLL026W, hits give low values 0.99 | S. cerevisiae deletion strains, locus YLL041C, strain sdh2, hits give low values 0.996 | S. cerevisiae deletion strains, locus YLR027C, strain aat2, hits give low values 1.01 | S. cerevisiae deletion strains, locus YLR039C, strain RIC1, hits give low values 1.01 | S. cerevisiae deletion strains, locus YLR058C, strain SHM2, hits give low values 1.01 | S. cerevisiae deletion strains, locus YLR102C, strain apc9, hits give low values 1.01 | S. cerevisiae deletion strains, locus YLR113W, strain HOG1, hits give low values 0.968 | S. cerevisiae deletion strains, locus YLR221C, strain rsa3, hits give low values 0.991 | S. cerevisiae deletion strains, locus YLR258W, strain gsy2, hits give low values 1 | S. cerevisiae deletion strains, locus YLR262C, strain YPT6 (second series), hits give low values 0.951 | S. cerevisiae deletion strains, locus YLR262C, strain YPT6, hits give low values 1 | S. cerevisiae deletion strains, locus YLR268W, strain sec22, hits give low values 1.01 | S. cerevisiae deletion strains, locus YLR320W, strain mms22, hits give low values 1 | S. cerevisiae deletion strains, locus YLR330W, strain CHS5, hits give low values 0.999 | S. cerevisiae deletion strains, locus YLR342W, strain FKS1 (second series), hits give low values 1 | S. cerevisiae deletion strains, locus YLR342W, strain FKS1, hits give low values 1 | S. cerevisiae deletion strains, locus YLR357W, strain rsc2, hits give low values 0.967 | S. cerevisiae deletion strains, locus YLR370C, strain arc18, hits give low values 0.998 | S. cerevisiae deletion strains, locus YLR371W, strain rom2, hits give low values 1.02 | S. cerevisiae deletion strains, locus YLR384C, strain iki3, hits give low values 1.01 | S. cerevisiae deletion strains, locus YLR418C, strain cdc73, hits give low values 1.03 | S. cerevisiae deletion strains, locus YML016C, strain PPZ1, hits give low values 1.01 | S. cerevisiae deletion strains, locus YML032C, strain rad52, hits give low values 1.02 | S. cerevisiae deletion strains, locus YML120C, strain ndi1, hits give low values 1 | S. cerevisiae deletion strains, locus YML124C, strain tub3, hits give low values 1.02 | S. cerevisiae deletion strains, locus YMR058W, strain fet3, hits give low values 1.02 | S. cerevisiae deletion strains, locus YMR078C, strain ctf18, hits give low values 1.02 | S. cerevisiae deletion strains, locus YMR125W, strain sto1, hits give low values 0.976 | S. cerevisiae deletion strains, locus YMR129W, hits give low values 0.985 | S. cerevisiae deletion strains, locus YMR205C, strain PFK2, hits give low values 0.965 | S. cerevisiae deletion strains, locus YMR223W, strain ubp8, hits give low values 1.02 | S. cerevisiae deletion strains, locus YMR231W, strain pep5, hits give low values 0.991 | S. cerevisiae deletion strains, locus YMR263W, strain SAP30, hits give low values 1 | S. cerevisiae deletion strains, locus YMR307W, strain GAS1, hits give low values 0.997 | S. cerevisiae deletion strains, locus YNL067W, strain RPL9B, hits give low values 1 | S. cerevisiae deletion strains, locus YNL071W, strain lat1, hits give low values 1 | S. cerevisiae deletion strains, locus YNL153C, strain GIM3, hits give low values 1 | S. cerevisiae deletion strains, locus YNL183C, strain NPR1, hits give low values 0.949 | S. cerevisiae deletion strains, locus YNL209W, strain ssb2, hits give low values 1.01 | S. cerevisiae deletion strains, locus YNL233W, strain BNI4, hits give low values 1 | S. cerevisiae deletion strains, locus YNL248C, strain rpa49, hits give low values 1.02 | S. cerevisiae deletion strains, locus YNL250W, strain rad50, hits give low values 1.01 | S. cerevisiae deletion strains, locus YNL271C, strain bni1, hits give low values 1.02 | S. cerevisiae deletion strains, locus YNL298W, strain CLA4, hits give low values 1.02 | S. cerevisiae deletion strains, locus YNL307C, strain MCK1, hits give low values 1.02 | S. cerevisiae deletion strains, locus YNL322C, strain KRE1 (second series), hits give low values 0.994 | S. cerevisiae deletion strains, locus YNR049C, strain mso1, hits give low values 0.998 | S. cerevisiae deletion strains, locus YNR052C, strain pop2, hits give low values 1.01 | S. cerevisiae deletion strains, locus YOL006C, strain TOP1, hits give low values 0.978 | S. cerevisiae deletion strains, locus YOL012C, strain htz1 0.883 | S. cerevisiae deletion strains, locus YOL147C, strain pex11, hits give low values 1.01 | S. cerevisiae deletion strains, locus YOR001W, strain rrp6, hits give low values 1.01 | S. cerevisiae deletion strains, locus YOR061W, strain CKA2, hits give low values 1.01 | S. cerevisiae deletion strains, locus YOR069W, strain VPS5, hits give low values 1 | S. cerevisiae deletion strains, locus YOR070C, strain gyp1, hits give low values 1 | S. cerevisiae deletion strains, locus YOR080W, strain dia2, hits give low values 0.988 | S. cerevisiae deletion strains, locus YOR083W, strain WHI5, hits give low values 1 | S. cerevisiae deletion strains, locus YOR106W, strain vam3, hits give low values 0.995 | S. cerevisiae deletion strains, locus YOR136W, strain idh2, hits give low values 1.02 | S. cerevisiae deletion strains, locus YOR144C, strain elg1, hits give low values 1.02 | S. cerevisiae deletion strains, locus YOR184W, strain ser1, hits give low values 1.02 | S. cerevisiae deletion strains, locus YOR231W, strain MKK1, hits give low values 0.993 | S. cerevisiae deletion strains, locus YOR265W, strain rbl2, hits give low values 0.992 | S. cerevisiae deletion strains, locus YOR270C, strain vph1, hits give low values 0.997 | S. cerevisiae deletion strains, locus YOR290C, strain snf2, hits give low values 1.01 | S. cerevisiae deletion strains, locus YOR316C, strain cot1, hits give low values 1.02 | S. cerevisiae deletion strains, locus YPL051W, strain arl3, hits give low values 0.989 | S. cerevisiae deletion strains, locus YPL055C, strain LGE1, hits give low values 1.02 | S. cerevisiae deletion strains, locus YPL078C, strain atp4, hits give low values 0.983 | S. cerevisiae deletion strains, locus YPL106C, strain sse1, hits give low values 0.979 | S. cerevisiae deletion strains, locus YPL240C, strain hsp82, hits give low values 0.992 | S. cerevisiae deletion strains, locus YPL256C, strain CLN2, hits give low values 1.02 | S. cerevisiae deletion strains, locus YPR119W, strain clb2, hits give low values 1.01 | S. cerevisiae deletion strains, locus YPR141C, strain kar3, hits give low values 1.01 | S. cerevisiae deletion strains, locus YPR163C, strain tif3, hits give low values 1.02 | S. cerevisiae deletion strains, locus YPR167C, strain met16, hits give low values 1.02 | S. cerevisiae deletion strains, strain wtn01, hits give low values 1.01 | S. cerevisiae strains, strain wild type, hits give low values 1
